Experimental data from PMC11102866, “Nucleosome-bound NR5A2 structure reveals pioneer factor mechanism by DNA minor groove anchor competition”.
Residue numbers refer to the chain shown, from its start. Names and notes keep the numbering of the source.

B1: 39 (nucleosome)
DNA 1: ATCCTGGAGAATCCCGGTGCCGAGGCCGCTCAATTGGTCGTTCAAGGCCATAGCACCGCTTAAACGCACGTACGCGCTGTCCCCCGCGTTTTAACCGCCAAGGGGATTACTCCCTAGTCTCCAGGCACGTGTCAGATATATACATCCTGTGAT
DNA 2: ATCACAGGATGTATATATCTGACACGTGCCTGGAGACTAGGGAGTAATCCCCTTGGCGGTTAAAACGCGGGGGACAGCGCGTACGTGCGTTTAAGCGGTGCTATGGCCTTGAACGACCAATTGAGCGGCCTCGGCACCGGGATTCTCCAGGAT
modifications: reconstituted with mouse histones H2A, H2B, H3.3 and H4
B2: 46 (nucleosome)
DNA 1: B1 DNA 1 with T42A, C43G, A45C, G46A, C49T, A50C, T51A, C54G, A55C, C57A
DNA 2: B1 DNA 2 with G97T, T99G, G100C, A103T, T104G, G105A, C108T, T109G, G111C, A112T
modifications: reconstituted with mouse histones H2A, H2B, H3.3 and H4
B3: 41 (nucleosome)
DNA 1: B1 DNA 1 with T42A, C43G, A44T, A45C, G46A, G47A, C48G, C49G, A50C, T51C
DNA 2: B1 DNA 2 with A103G, T104G, G105C, G106C, C107T, C108T, T109G, T110A, G111C, A112T
modifications: reconstituted with mouse histones H2A, H2B, H3.3 and H4
B4: 45 (nucleosome)
DNA 1: B1 DNA 1 with T42A, C43G, A45C, G46A, C48T, T51A, A52G, A55C, C56A
DNA 2: B1 DNA 2 with G98T, T99G, T102C, A103T, G106A, C108T, T109G, G111C, A112T
modifications: reconstituted with mouse histones H2A, H2B, H3.3 and H4
B5: 44 (nucleosome)
DNA 1: B1 DNA 1 with T42A, C43G, A45C, G46A, G47T, C49A, T51G, A52G, G53C
DNA 2: B1 DNA 2 with C101G, T102C, A103C, G105T, C107A, C108T, T109G, G111C, A112T
modifications: reconstituted with mouse histones H2A, H2B, H3.3 and H4
B6: 40 (nucleosome)
DNA 1: B1 DNA 1 with T42A, C43T, A44C, G46A, C48G, A50C, T51A
DNA 2: B1 DNA 2 with A103T, T104G, G106C, C108T, T110G, G111A, A112T
modifications: reconstituted with mouse histones H2A, H2B, H3.3 and H4
B7: 42 (nucleosome)
DNA 1: ATCCTGGAGAATCCCGGTGCCGAGGCCGCTCAATTGGTCGTAGATCAAGGCCACACCGCTTAAACGCACGTACGCGCTGTCCCCCGCGTTTTAACCGCCAAGGGGATTACTCCCTAGTCTCCAGGCACGTGTCAGATATATACATCCTGTGAT
DNA 2: ATCACAGGATGTATATATCTGACACGTGCCTGGAGACTAGGGAGTAATCCCCTTGGCGGTTAAAACGCGGGGGACAGCGCGTACGTGCGTTTAAGCGGTGTGGCCTTGATCTACGACCAATTGAGCGGCCTCGGCACCGGGATTCTCCAGGAT
modifications: reconstituted with mouse histones H2A, H2B, H3.3 and H4
B8: 43 (nucleosome)
DNA 1: B7 DNA 1 with T45C, C46T, A47C, G49A, C51G, A53C, C54A
DNA 2: B7 DNA 2 with G100T, T101G, G103C, C105T, T107G, G108A, A109G
modifications: reconstituted with mouse histones H2A, H2B, H3.3 and H4

How the values were obtained:
[1] = biological target: NR5A2 wild type;histone octamer (Homo sapiens;, UniProt O00482;C0HKE1;Q6ZWY9;P84244;P62806 1-541;2-130;2-126;2-136;2-103, |); test: SeEN-seq (EMSA of nucleosome library followed by sequencing); 0.8 uM human NR5A2; 20 mM Tris-HCl pH 7.5, 120 mM NaCl, 1 mM MgCl2, 10 uM ZnCl2, 1 mM DTT, 100 ug/ml BSA, room temperature, 30 min; 0.1 uM nucleosome library; high values mean tight binding
[2] = biological target: mouse Nr5a2 wild type;histone octamer (Mus musculus;, UniProt P45448;C0HKE1;Q6ZWY9;P84244;P62806 1-560;2-130;2-126;2-136;2-103, |); test: SeEN-seq (EMSA of nucleosome library followed by sequencing); 1.2 uM mouse Nr5a2; 20 mM Tris-HCl pH 7.5, 120 mM NaCl, 1 mM MgCl2, 10 uM ZnCl2, 1 mM DTT, 100 ug/ml BSA, room temperature, 30 min; 0.1 uM nucleosome library; high values mean tight binding

Row | Binder | binding signal [1] | binding signal [2]
1 | B1 | 0.783 log2 enrichment (bound/unbound, relative to Widom 601) | 0.704 log2 enrichment (bound/unbound, relative to Widom 601)
2 | B2 | 0.748 log2 enrichment (bound/unbound, relative to Widom 601) | 0.651 log2 enrichment (bound/unbound, relative to Widom 601)
3 | B3 | 2.28 log2 enrichment (bound/unbound, relative to Widom 601) | 1.87 log2 enrichment (bound/unbound, relative to Widom 601)
4 | B4 | 0.761 log2 enrichment (bound/unbound, relative to Widom 601) | 0.671 log2 enrichment (bound/unbound, relative to Widom 601)
5 | B5 | 2.41 log2 enrichment (bound/unbound, relative to Widom 601) | 1.31 log2 enrichment (bound/unbound, relative to Widom 601)
6 | B6 | 0.693 log2 enrichment (bound/unbound, relative to Widom 601) | 0.706 log2 enrichment (bound/unbound, relative to Widom 601)
7 | B7 | 2.74 log2 enrichment (bound/unbound, relative to Widom 601) | 2.07 log2 enrichment (bound/unbound, relative to Widom 601)
8 | B8 | 2.58 log2 enrichment (bound/unbound, relative to Widom 601) | 1.55 log2 enrichment (bound/unbound, relative to Widom 601)
